Results filed as inconclusive are left out. Activity calls are given as the source filed them. Calls follow the shape of the dose curve; as a rule, active = well fitted curve in the direction sought with a large enough effect; inconclusive = small, poorly fitted or top-dose-only effect, or another doubt; inactive = no such curve, though single readings can be large; an effect the other way counts as inactive or inconclusive.
Experiments:
[1] = molecular target: Thioredoxin reductase 1, cytoplasmic (Rattus norvegicus) (UniProt O89049); experiment: qHTS Assay for Substrates of Mammalian Selenoprotein Thioredoxin Reductase 1 (TrxR1) (AID 488772);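 also: series mostly up to about 57 µM; a drop in NADPH fluorescence below the no-compound background marks a TrxR1 substrate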
Chain of Thioredoxin reductase 1, cytoplasmic (Rattus norvegicus) (O89049 whole entry, looked up): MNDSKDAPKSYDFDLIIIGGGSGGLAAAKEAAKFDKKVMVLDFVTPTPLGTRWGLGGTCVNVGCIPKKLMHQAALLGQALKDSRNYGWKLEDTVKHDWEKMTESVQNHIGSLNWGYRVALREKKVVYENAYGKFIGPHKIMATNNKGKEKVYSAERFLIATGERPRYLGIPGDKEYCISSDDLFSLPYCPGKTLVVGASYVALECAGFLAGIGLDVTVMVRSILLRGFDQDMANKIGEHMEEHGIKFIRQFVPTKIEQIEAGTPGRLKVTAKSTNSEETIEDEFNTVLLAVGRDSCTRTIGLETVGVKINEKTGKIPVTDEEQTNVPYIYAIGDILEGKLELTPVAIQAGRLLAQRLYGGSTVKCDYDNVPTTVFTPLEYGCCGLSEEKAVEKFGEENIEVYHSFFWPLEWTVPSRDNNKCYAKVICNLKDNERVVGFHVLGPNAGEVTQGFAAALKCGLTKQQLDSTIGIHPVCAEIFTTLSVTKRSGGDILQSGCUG
Outline: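 In this dual-purpose format, potential substrates are identified from the first fluorescence read after selenite addition, not from the 8-minute delta. Rat enzyme is preincubated with NADPH and then with compound at ~22 deg C.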

[2] = molecular target: Thioredoxin reductase 1, cytoplasmic (Rattus norvegicus) (UniProt O89049); experiment: qHTS Assay for Inhibitors of Mammalian Selenoprotein Thioredoxin Reductase 1 (TrxR1) (AID 488773);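 also: drop in NADPH fluorescence over an 8 min run after selenite addition; series mostly up to about 57 µM; nearly all actives have a fitted effect of over 40% in size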
Outline: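 Inhibition is scored from the loss of NADPH fluorescence between first and last reads of an 8-min kinetic run. Selenite (400 uM) was the substrate, added after 15 min compound preincubation at room temperature.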

[3] = molecular target: Flap endonuclease 1 (Homo sapiens) (UniProt P39748); experiment: qHTS Validation Assay for the Inhibitors of Human Flap endonuclease 1 (FEN1) (AID 488816)
Chain of Flap endonuclease 1 (Homo sapiens) (P39748 whole entry, looked up): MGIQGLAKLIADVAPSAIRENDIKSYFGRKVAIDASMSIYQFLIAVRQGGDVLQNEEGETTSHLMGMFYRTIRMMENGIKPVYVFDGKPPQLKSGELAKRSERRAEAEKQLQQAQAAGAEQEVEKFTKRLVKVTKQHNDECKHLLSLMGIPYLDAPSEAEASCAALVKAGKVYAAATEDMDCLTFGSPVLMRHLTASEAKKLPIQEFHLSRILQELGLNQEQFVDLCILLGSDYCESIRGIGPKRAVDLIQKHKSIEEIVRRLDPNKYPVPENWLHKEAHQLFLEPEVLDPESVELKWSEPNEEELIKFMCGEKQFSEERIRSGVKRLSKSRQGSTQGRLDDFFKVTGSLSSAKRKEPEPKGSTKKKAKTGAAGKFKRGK
Outline: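 Steps: add FEN1 (10 nM reagent) or buffer only; pin compounds; hold 15 min at room temperature; start with substrate, 50 nM final; read at 0 and 15 min; correct, normalize and fit a four-parameter Hill curve.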

[4] = molecular target: M-phase phosphoprotein 8 (Homo sapiens) (UniProt Q99549); experiment: qHTS Validation Assay for Inhibitors for MPP8 Chromodomain Interactions with Methylated Histone Tails (AID 488949);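 also: AlphaScreen signal from MPP8 chromodomain bound to biotinylated H3K9me3 peptide; top concentration of the series differs between compounds; nearly all actives have a fitted effect of over 55% in size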
Chain of M-phase phosphoprotein 8 (Homo sapiens) (Q99549 whole entry, looked up): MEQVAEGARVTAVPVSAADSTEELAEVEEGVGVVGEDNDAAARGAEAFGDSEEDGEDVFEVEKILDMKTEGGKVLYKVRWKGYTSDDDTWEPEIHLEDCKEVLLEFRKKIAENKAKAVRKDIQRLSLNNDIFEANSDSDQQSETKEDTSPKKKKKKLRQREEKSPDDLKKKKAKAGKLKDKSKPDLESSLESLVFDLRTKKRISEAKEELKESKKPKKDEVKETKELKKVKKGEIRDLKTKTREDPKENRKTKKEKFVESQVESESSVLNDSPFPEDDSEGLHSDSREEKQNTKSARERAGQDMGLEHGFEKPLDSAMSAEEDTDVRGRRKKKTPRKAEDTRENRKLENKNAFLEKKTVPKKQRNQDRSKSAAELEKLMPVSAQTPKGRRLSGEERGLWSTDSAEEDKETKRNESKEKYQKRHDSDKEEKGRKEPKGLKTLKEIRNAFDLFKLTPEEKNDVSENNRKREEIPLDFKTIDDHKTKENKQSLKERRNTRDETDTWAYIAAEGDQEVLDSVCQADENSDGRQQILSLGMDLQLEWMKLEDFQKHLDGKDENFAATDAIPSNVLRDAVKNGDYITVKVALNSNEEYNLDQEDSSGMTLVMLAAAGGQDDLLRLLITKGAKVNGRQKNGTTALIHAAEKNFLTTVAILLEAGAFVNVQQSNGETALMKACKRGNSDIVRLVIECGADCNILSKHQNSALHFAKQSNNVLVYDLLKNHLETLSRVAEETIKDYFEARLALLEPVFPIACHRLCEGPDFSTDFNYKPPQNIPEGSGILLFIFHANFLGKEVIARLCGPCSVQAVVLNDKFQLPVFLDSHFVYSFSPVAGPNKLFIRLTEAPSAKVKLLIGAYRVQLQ
Outline: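 AlphaScreen proximity signal from streptavidin donor and Ni-chelate acceptor beads (10 ug/mL each) reported binding of MPP8 to trimethyl-K9 H3(1-18) peptide, both at 50 nM. The complex formed 30 min before a 30 min compound exposure at room temperature, in PBS pH 7.4.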

[5] = molecular target: Chromobox protein homolog 1 (Homo sapiens) (UniProt P83916); experiment: qHTS Validation Assay for Inhibitors of HP1-beta Chromodomain Interactions with Methylated Histone Tails (AID 488953);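 also: loss of AlphaScreen luminescence from HP1-beta binding biotinylated H3K9me3 peptide; series mostly up to about 110 µM; nearly all actives have a fitted effect of over 50% in size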
Chain of Chromobox protein homolog 1 (Homo sapiens) (P83916 whole entry, looked up): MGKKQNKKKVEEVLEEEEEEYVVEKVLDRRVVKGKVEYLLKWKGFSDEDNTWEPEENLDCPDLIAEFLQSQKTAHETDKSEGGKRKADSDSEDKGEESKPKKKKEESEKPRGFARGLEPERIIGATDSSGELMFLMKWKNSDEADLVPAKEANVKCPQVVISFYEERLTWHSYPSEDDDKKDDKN
Outline: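 Compounds pinned into a preassembled complex of HP1-beta and trimethyl-K9 histone H3(1-18) biotin peptide (50 nM each; PBS pH 7.4, 0.01% Tween-20). After 30 min, bead-based AlphaScreen detection followed.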

[6] = molecular target: Methanococcus maripaludis chaperonin (MmCpn) (UniProt Q6LX38); experiment: High-Throughput Screening for Modulators of Cytosolic Chaperonin Activity: MmCpn Primary Screen (AID 488978);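 also: 50 nM MmCpn enzyme hydrolysing 30 µM ATP at 37 °C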
Chain of Methanococcus maripaludis chaperonin (MmCpn) (Q6LX38 1-543): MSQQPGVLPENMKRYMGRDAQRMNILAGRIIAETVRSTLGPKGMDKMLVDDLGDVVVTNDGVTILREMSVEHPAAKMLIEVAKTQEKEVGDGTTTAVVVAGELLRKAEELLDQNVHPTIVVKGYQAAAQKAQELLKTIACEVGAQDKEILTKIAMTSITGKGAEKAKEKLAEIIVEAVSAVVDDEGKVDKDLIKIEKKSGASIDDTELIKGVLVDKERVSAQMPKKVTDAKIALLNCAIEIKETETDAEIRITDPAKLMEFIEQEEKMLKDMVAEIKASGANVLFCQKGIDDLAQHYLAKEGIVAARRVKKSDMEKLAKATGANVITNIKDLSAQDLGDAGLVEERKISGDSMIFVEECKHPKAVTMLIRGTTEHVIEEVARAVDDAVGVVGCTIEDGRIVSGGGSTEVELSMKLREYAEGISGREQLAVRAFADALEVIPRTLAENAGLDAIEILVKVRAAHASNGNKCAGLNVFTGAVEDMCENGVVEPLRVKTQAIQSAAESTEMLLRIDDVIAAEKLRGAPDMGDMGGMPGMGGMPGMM
Outline: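 ATPase activity of 50 nM MmCpn was assayed with 30 uM ATP, 10 minutes at 37C, after a 5 min compound preincubation at room temperature. ADP production was read as HTRF emission at 590 and 665 nm.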

[7] = molecular target: D(1A) dopamine receptor (Homo sapiens) (UniProt P21728); experiment: HTS Assay for Allosteric Agonists of the Human D1 Dopamine Receptor: Primary Screen for Agonists (AID 488981)
Chain of D(1A) dopamine receptor (Homo sapiens) (P21728 whole entry, looked up): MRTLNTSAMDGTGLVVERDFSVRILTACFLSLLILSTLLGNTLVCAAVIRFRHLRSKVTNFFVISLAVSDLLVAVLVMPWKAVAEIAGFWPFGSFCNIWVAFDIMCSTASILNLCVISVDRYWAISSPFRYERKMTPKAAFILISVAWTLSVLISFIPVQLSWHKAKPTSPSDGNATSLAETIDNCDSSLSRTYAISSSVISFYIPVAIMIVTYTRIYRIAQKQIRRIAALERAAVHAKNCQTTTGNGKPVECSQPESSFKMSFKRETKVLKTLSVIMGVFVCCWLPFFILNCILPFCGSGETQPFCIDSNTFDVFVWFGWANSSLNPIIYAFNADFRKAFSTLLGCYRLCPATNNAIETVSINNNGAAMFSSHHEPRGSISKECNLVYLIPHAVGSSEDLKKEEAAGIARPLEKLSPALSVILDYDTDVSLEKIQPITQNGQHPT
Source text: Dopamine receptors (DARs) are involved in the etiology and/or therapy of a number of neuropsychiatric and endocrine disorders. For instance, all receptor-based antiparkinsonian drugs work via stimulating the […] DAR subtype whereas all FDA-approved antipsychotic agents are antagonists of this receptor. […] There are three different types of allosteric modulators that we are seeking, two of which will stimulate or augment receptor signaling, allosteric agonists and potentiators, while the third, allosteric antagonists, will attenuate receptor signaling. The present primary screening assay measures compound agonism by tracking calcium flux in a […], inducible Hek293 Trex D1 cell line.
Freshly passaged cells are plated in 1536 well black, clear bottom plates at a density of 4000 cells/well in 3 ul of complete media containing 1x tetracycline inducer. After an overnight incubation at 30 C in 5% CO2, cells are loaded with 2 ul of the no wash Calcium Assay Kit (ABD Bioquest) and incubated at room temperature for 30 to 90 minutes. A 10 cycle (1 second/cycle) baseline measurement is taken and then the FDSS online 1536 pintool delivers 23 nl of compound library (as well as dopamine controls) to the plate. The plate is measured for kinetically at 1 cycle/sec for 180 seconds and is considered to be the agonist portion of the assay (eg, compounds which activate a positive calcium response during this portion are flagged as potential agonists). Following the 180 second read, 1 ul of an EC20 of dopamine is delivered by an onboard pipette head. Measurements are taken kinetically for an additional 180 seconds.

[8] = Quantitative high throughput screen for delayed death inhibitors of the malarial parasite plastid, 48 hour incubation (AID 488752); also: nearly all actives have a fitted effect of over 65% in size
Outline: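 Cultures: infected erythrocytes at final 2% hematocrit and 0.1% parasitemia in Albumax-supplemented RPMI. Parasites express integrated firefly luciferase. Incubation with compound lasts 48 h before luminescent detection of remaining reporter activity.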

[9] = molecular target: Transient receptor potential cation channel subfamily V member 1 (Homo sapiens) (UniProt Q8NER1); experiment: HTS Assay for Compounds that Act as Enhancers of the Vanilloid Receptor 1 (AID 488979)
Chain of Transient receptor potential cation channel subfamily V member 1 (Homo sapiens) (Q8NER1 whole entry, looked up): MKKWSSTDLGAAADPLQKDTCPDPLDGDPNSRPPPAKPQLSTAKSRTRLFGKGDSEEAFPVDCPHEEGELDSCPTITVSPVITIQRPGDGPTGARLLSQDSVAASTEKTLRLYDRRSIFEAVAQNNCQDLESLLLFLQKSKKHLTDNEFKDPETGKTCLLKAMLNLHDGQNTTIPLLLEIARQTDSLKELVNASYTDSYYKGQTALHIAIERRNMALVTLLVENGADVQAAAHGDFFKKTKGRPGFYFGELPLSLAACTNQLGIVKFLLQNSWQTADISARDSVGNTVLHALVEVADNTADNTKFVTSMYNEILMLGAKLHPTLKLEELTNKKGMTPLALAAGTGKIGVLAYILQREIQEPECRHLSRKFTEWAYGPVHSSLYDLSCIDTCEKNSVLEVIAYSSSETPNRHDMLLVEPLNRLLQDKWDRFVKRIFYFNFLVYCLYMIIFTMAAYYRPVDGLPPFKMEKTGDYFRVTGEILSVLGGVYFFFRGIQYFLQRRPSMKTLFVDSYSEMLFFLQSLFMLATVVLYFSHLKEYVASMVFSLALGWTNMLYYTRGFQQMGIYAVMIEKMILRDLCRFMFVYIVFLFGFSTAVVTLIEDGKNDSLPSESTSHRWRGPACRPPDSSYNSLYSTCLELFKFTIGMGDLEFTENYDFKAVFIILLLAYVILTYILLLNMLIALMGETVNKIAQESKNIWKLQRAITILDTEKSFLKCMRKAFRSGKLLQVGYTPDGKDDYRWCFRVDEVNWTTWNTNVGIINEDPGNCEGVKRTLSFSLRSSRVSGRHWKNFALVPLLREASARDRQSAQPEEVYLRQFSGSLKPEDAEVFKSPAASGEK
Outline: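 TRPV1-expressing cells loaded with Fluo-8 calcium dye; compounds added and calcium influx read kinetically for 3 min (agonist phase), then capsaicin at EC20 added and read 2 min more for enhancement. Fluorescence ex 480/em 520 nm.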

[10] = molecular target: Thyrotropin receptor (Homo sapiens) (UniProt P16473); experiment: qHTS Assay for Antagonists of the Thyroid Stimulating Hormone Receptor (AID 488980); also: series mostly up to about 58 µM
Chain of Thyrotropin receptor (Homo sapiens) (P16473 whole entry, looked up): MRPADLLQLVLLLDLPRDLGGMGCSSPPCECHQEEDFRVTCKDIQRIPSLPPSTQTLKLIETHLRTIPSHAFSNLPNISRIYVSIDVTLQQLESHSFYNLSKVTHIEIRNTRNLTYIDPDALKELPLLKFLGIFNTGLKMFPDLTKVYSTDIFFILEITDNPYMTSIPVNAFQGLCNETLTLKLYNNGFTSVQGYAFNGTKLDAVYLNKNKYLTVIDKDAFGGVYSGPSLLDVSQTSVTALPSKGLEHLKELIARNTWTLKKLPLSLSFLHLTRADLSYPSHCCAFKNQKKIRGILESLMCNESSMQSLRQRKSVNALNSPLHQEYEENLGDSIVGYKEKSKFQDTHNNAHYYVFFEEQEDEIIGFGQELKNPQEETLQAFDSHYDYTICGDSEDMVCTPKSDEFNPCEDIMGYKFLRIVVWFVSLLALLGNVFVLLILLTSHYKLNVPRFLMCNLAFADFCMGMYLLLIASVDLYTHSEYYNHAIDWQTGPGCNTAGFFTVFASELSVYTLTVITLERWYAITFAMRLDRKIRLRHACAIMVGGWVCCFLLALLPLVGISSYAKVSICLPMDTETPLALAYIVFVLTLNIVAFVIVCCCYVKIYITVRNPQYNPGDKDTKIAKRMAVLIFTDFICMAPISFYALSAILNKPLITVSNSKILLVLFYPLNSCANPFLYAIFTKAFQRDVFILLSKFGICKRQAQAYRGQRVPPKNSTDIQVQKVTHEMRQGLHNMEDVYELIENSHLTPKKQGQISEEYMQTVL
Outline: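 Inhibition of cAMP raised by EC80 TSH (4 nM final) was read by HTRF, with lysate cAMP competing against cAMP-d2 for cryptate antibody after 30 min at room temperature. The cells were transfected HEK293 held in phosphodiesterase inhibitor RO 20-1724 at 70 uM.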

Measured: outcome

O=c1[nH]c(=O)n([C@H]2C[C@@H](O)[C@@H](CO)O2)cc1C=CBr
inactive: [1] | [2] | [3] | [4] | [5] | [6] | [7]

N=c1ccn2c(n1)O[C@H]1[C@@H](O)[C@@H](CO)O[C@H]12
inactive: [8] | [4] | [9] | [10]

COc1ccc2cc([S+]([O-])Cc3ncc(C)c(OC)c3C)nc2c1
inactive: [1] | [2] | [3] | [5] | [6] | [7]

CN[C@H](CC(C)C)C(=O)N[C@H]1C(=O)N[C@@H](CC(N)=O)C(=O)N[C@@H]2C(=O)N[C@H]3C(=O)N[C@H](C(=O)N[C@H](C(=O)O)c4cc(O)cc(O)c4-c4cc3ccc4O)[C@H](O)c3ccc(c(Cl)c3)Oc3cc2cc(c3O[C@@H]2O[C@H](CO)[C@@H](O)[C@H](O)[C@@H]2O[C@H]2C[C@](C)(N)[C@H](O)[C@H](C)O2)Oc2ccc(cc2Cl)[C@H]1O
inactive: [1] | [2] | [4] | [6] | [7]

From PubChem BioAssay (NCATS)
